Measured values taken from PubChem BioAssay (EPA / NIEHS).
Activity calls are given as the source filed them. Rule for the calls: active = hit-call score of the fitted dose curve at least 0.9, where 1 is the maximum; inactive = score below 0.9.

Experiments:
Conditions in all cases: primary human HUVEC with PBMC; actives raise or lower the signal
[1] = read-out: Interleukin-1 alpha (IL1a), IL1A (gene 3552); assay: BSK_LPS_IL1a: BioMAP Diversity Plus: LPS Assay for Interleukin-1 alpha (IL1a) Biomarker Activity (AID 2283080)
Outline: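 ELISA read-out of IL-1 alpha from a human primary vascular co-culture (endothelium plus PBMC) under LPS, sampled 24 hours post-dosing. Activity was fitted in both directions relative to DMSO controls.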

[2] = read-out: Monocyte Chemoattractant Protein-1 (MCP1), CCL2 (gene 6347); assay: BSK_LPS_MCP1: BioMAP Diversity Plus: LPS Assay for Monocyte Chemoattractant Protein-1 (MCP1) Biomarker Activity (AID 2283081);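 for AC50: secreted MCP-1 protein quantified by ELISA in culture supernatant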
Outline: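 Human endothelial–PBMC co-cultures were dosed with chemical, then LPS-driven MCP-1 levels were quantified by ELISA at 24 h. Activity in either direction was fitted versus DMSO negative control.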

[3] = BSK_LPS_PGE2: BioMAP Diversity Plus: LPS Assay for Prostaglandin E2 (PGE2) Biomarker Activity (AID 2283082);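 for AC50: secreted prostaglandin E2 measured by ELISA in LPS-stimulated co-culture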
Outline: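 LPS-activated HUVEC/PBMC co-culture; cmpd dosed, 24 h; PGE2 by ELISA; bidirectional fit vs DMSO; SRB (0.1%, TCA-fixed, 560 nm) in parallel plates for overt cytotox.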

[4] = read-out: Macrophage colony-stimulating factor (MCSF), CSF1 (gene 1435); assay: BSK_LPS_MCSF: BioMAP Diversity Plus: LPS Assay for Macrophage colony-stimulating factor (MCSF) Biomarker Activity (AID 2283083)
Outline: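 ELISA readout of M-CSF after 24 h compound exposure in a human endothelial/PBMC co-culture. Activity, in either direction, is fitted relative to DMSO vehicle.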

[5] = read-out: Tissue Factor, F3 (gene 2152); assay: BSK_LPS_TissueFactor: BioMAP Diversity Plus: LPS Assay for Tissue Factor Biomarker Activity (AID 2283084)
Outline: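 ELISA signal for cell-surface Tissue Factor (CD142) was read 24 h after compound dosing of an LPS-stimulated human endothelial–PBMC primary co-culture. Gain or loss of signal was scored relative to DMSO.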

[6] = read-out: Tumor necrosis factor (Homo sapiens) (UniProt P01375); assay: BSK_LPS_TNFa: BioMAP Diversity Plus: LPS Assay for Tumour Necrosis Factor alpha (TNFa) Biomarker Activity (AID 2283085);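 for AC50: TNFa protein level quantified by ELISA in the co-culture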
Outline: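 Read-out is ELISA of TNFa in primary human endothelial cell–PBMC co-cultures at 24 h after compound. Activity in either direction was fitted against DMSO.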

[7] = read-out: Vascular cell adhesion molecule 1 (VCAM1), VCAM1 (gene 7412); assay: BSK_LPS_VCAM1: BioMAP Diversity Plus: LPS Assay for Vascular cell adhesion molecule 1 (VCAM1) Biomarker Activity (AID 2283086)
Outline: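 HUVEC + PBMC co-culture, LPS system; compound 24 h; VCAM-1 by ELISA; bidirectional fit vs DMSO control; parallel SRB (0.1%, TCA-fixed, 560 nm) for cytotoxicity.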

[8] = read-out: CD38, CD38 (gene 952); assay: BSK_SAg_CD38: BioMAP Diversity Plus: SAg Assay for CD38 Biomarker Activity (AID 2283087)
Outline: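 Human HUVEC plus PBMC co-culture stimulated with superantigen; CD38 measured by ELISA 24 h after chemical dosing. Fluorescence read-out, bidirectional fit against DMSO; cytotoxicity tracked in parallel by SRB and Alamar Blue.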

[9] = read-out: CD40, CD40 (gene 958); assay: BSK_SAg_CD40: BioMAP Diversity Plus: SAg Assay for CD40 Biomarker Activity (AID 2283088)
Outline: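 Compounds were dosed onto a human primary endothelial–PBMC co-culture, and after 24 h CD40 was quantified by ELISA using a fluorescence signal. Activity in either direction was fitted relative to DMSO.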

[10] = read-out: CD69, CD69 (gene 969); assay: BSK_SAg_CD69: BioMAP Diversity Plus: SAg Assay for CD69 Biomarker Activity (AID 2283089);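 for AC50: cell surface CD69 protein quantified by ELISA with fluorescence detection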
Outline: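 Endothelial/PBMC co-culture; chemical added; 24 h incubation; CD69 ELISA with fluorescence detection; bidirectional fit vs DMSO.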

Tumor necrosis factor (Homo sapiens), sequence (P01375 whole entry, looked up): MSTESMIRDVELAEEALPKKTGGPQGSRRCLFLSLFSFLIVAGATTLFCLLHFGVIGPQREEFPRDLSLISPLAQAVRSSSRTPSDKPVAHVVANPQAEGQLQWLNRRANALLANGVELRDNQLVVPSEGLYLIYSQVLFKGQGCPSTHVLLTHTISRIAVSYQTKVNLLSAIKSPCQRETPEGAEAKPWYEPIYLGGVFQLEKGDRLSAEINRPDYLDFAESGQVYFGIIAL

**Q.** Which outcome [1] does the source give for CN(C)CCO here?
**A.** inactive

**Q.** What about the outcome [2] of the same compound?
**A.** inactive

**Q.** And the outcome [3]?
**A.** inactive

**Q.** What about the outcome [4] of the same compound?
**A.** inactive

**Q.** And the outcome [5]?
**A.** inactive

**Q.** What about the outcome [6] of the same compound?
**A.** inactive

**Q.** What about the outcome [7] of the same compound?
**A.** inactive

**Q.** And the outcome [8]?
**A.** inactive

**Q.** And the outcome [9]?
**A.** inactive

**Q.** What about the outcome [10] of the same compound?
**A.** inactive

**Q.** With O=NN(c1ccccc1)c1ccccc1 as the compound, how does the outcome [1] read?
**A.** inactive

**Q.** What about the outcome [2] of the same compound?
**A.** inactive

**Q.** And the AC50 [3]?
**A.** 2.14 µM (active)

**Q.** What about the outcome [4] of the same compound?
**A.** inactive

**Q.** And the outcome [5]?
**A.** inactive

**Q.** And the AC50 [6]?
**A.** 3.97 µM (active)

**Q.** What about the outcome [7] of the same compound?
**A.** inactive

**Q.** And the outcome [8]?
**A.** inactive

**Q.** What about the outcome [9] of the same compound?
**A.** inactive

**Q.** And the outcome [10]?
**A.** inactive

**Q.** Which results are given for CCNc1nc(NC(C)C)nc(SC)n1?
**A.** outcome [1]: inactive; outcome [2]: inactive; outcome [3]: inactive; outcome [4]: inactive; outcome [5]: inactive; AC50 [6]: 5.99 µM (active); outcome [7]: inactive; AC50 [8]: 14.9 µM (active); outcome [9]: inactive; outcome [10]: inactive

**Q.** For CCCCCCCCCC[N+](C)(C)CCCCCCCCCC, which AC50 [1] is on record?
**A.** 3.75 µM (active)

**Q.** And the AC50 [2]?
**A.** 4.16 µM (active)

**Q.** And the AC50 [3]?
**A.** 3.88 µM (active)

**Q.** And the AC50 [4]?
**A.** 3.79 µM (active)

**Q.** And the AC50 [5]?
**A.** 4.31 µM (active)

**Q.** What about the AC50 [6] of the same compound?
**A.** 3.79 µM (active)

**Q.** What about the AC50 [8] of the same compound?
**A.** 2.38 µM (active)

**Q.** What about the AC50 [9] of the same compound?
**A.** 4.45 µM (active)

**Q.** What about the AC50 [10] of the same compound?
**A.** 4.61 µM (active)

**Q.** Which AC50 [1] does the source give for Clc1ccc(C(c2ccccc2Cl)C(Cl)(Cl)Cl)cc1 (configuration not stated) here?
**A.** 20.8 µM (active)

**Q.** What about the AC50 [2] of the same compound?
**A.** 21.6 µM (active)

**Q.** What about the AC50 [3] of the same compound?
**A.** 4.54 µM (active)

**Q.** And the AC50 [4]?
**A.** 18.3 µM (active)

**Q.** What about the AC50 [5] of the same compound?
**A.** 23.4 µM (active)

**Q.** What about the AC50 [6] of the same compound?
**A.** 23.8 µM (active)

**Q.** And the AC50 [8]?
**A.** 20.1 µM (active)

**Q.** And the AC50 [9]?
**A.** 14.1 µM (active)

**Q.** What about the AC50 [10] of the same compound?
**A.** 23.2 µM (active)

**Q.** For CCC(=O)O[C@H]1CC[C@H]2[C@@H]3CCC4=CC(=O)CC[C@]4(C)[C@H]3CC[C@]12C, which AC50 [1] is on record?
**A.** 31.9 µM (active)

**Q.** And the AC50 [2]?
**A.** 25.5 µM (active)

**Q.** And the outcome [3]?
**A.** inactive

**Q.** What about the AC50 [4] of the same compound?
**A.** 26 µM (active)

**Q.** What about the AC50 [5] of the same compound?
**A.** 30.8 µM (active)

**Q.** And the AC50 [6]?
**A.** 32.1 µM (active)

**Q.** What about the AC50 [7] of the same compound?
**A.** 30.5 µM (active)

**Q.** What about the AC50 [8] of the same compound?
**A.** 36 µM (active)

**Q.** What about the AC50 [9] of the same compound?
**A.** 31.9 µM (active)

**Q.** What about the AC50 [10] of the same compound?
**A.** 31.1 µM (active)

**Q.** Which outcome [1] does the source give for Cc1cc(O)ccc1Cl here?
**A.** inactive

**Q.** What about the outcome [2] of the same compound?
**A.** inactive

**Q.** What about the outcome [3] of the same compound?
**A.** inactive

**Q.** What about the outcome [4] of the same compound?
**A.** inactive

**Q.** And the outcome [5]?
**A.** inactive

**Q.** What about the outcome [6] of the same compound?
**A.** inactive

**Q.** What about the outcome [7] of the same compound?
**A.** inactive

**Q.** What about the outcome [8] of the same compound?
**A.** inactive

**Q.** And the outcome [9]?
**A.** inactive

**Q.** And the outcome [10]?
**A.** inactive

**Q.** Which results are given for CC(C)C(=O)OCC(C)(C)C(OC(=O)C(C)C)C(C)C (configuration not stated)?
**A.** outcome [1]: inactive; outcome [2]: inactive; outcome [3]: inactive; outcome [4]: inactive; outcome [5]: inactive; outcome [6]: inactive; outcome [8]: inactive; outcome [9]: inactive; outcome [10]: inactive
